Active and inactive are the calls of the source.
How the values were obtained:
[1] = system: Plasmodium falciparum Sir2 (PF13_0152, Sir2A); experiment: pfSir2 binders on small-molecule microarrays, primary screen, biochemical, small-molecule microarray, 635 nm fluorescence (AID 1098); settings: small-molecule microarray binding, fluorescence 635 nm; higher = more signal;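 note: score merges spot fluorescence intensity with its signal-to-noise ratio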
[2] = small-molecule microarray binders of probe aDKK1, primary screen, biochemical, biotinylated probe, 635/667 nm fluorescence (AID 1099); settings: higher = more signal;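 note: score merges 667nm spot fluorescence with signal to noise across triplicate slides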
[3] = small-molecule microarray binders of probe aCHRDL2, primary screen, biochemical, biotinylated probe, 635/667 nm fluorescence (AID 1100); settings: higher = more signal
[4] = splicing luciferase reporter signal modulators, primary screen, spliceosome inhibition project, cell-based, HEK293, splice +/- reporter (AID 1101); settings: luminescence, 24 h, higher = more signal, called active from +8 up or from −8 down;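 note: HEK293 cells carrying a splicing-competent luciferase reporter gene; test concentration not given here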
[5] = biological target: Fibroblast growth factor 10 (Homo sapiens) (UniProt O15520); experiment: FGF10 binders on small-molecule microarrays, primary screen, biochemical, small-molecule microarray, 635 nm fluorescence (AID 1102); settings: FGF10 binding, fluorescence 635 nm, higher = more signal
[6] = system: glycogen synthase kinase-3 (GSK3A per assay name; protocol says GSK3B); experiment: GSK3 binders on small-molecule microarrays, primary screen, biochemical, small-molecule microarray, 635 nm fluorescence, GSK3A (AID 1103); settings: small-molecule microarray binding, fluorescence 635 nm; higher = more signal; note: the record names both GSK3A and GSK3B
[7] = biological target: Epidermal growth factor receptor (Homo sapiens) (UniProt P00533); experiment: EGFR binders on small-molecule microarrays, primary screen, biochemical, small-molecule microarray, 635 nm fluorescence (AID 1104); settings: EGFR binding, higher = more signal;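 note: score merges 667 nm emission intensity with spot signal to noise over triplicate slides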
[8] = biological target: Follistatin-related protein 3 (Homo sapiens) (UniProt O95633); experiment: FSTL3 binders on small-molecule microarrays, primary screen, biochemical, small-molecule microarray, 635 nm fluorescence (AID 1105); settings: FSTL3 binding, higher = more signal;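 note: score merges emission near 667 nm and signal to noise per printed spot across three slides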
[9] = biological target: Dickkopf-related protein 1 (Homo sapiens) (UniProt O94907); experiment: DKK1 binders on small-molecule microarrays, primary screen, biochemical, small-molecule microarray, 635 nm fluorescence scan (AID 1106); settings: DKK1 binding, higher = more signal;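 note: score merges emission near 667 nm with signal to noise over three replicate slides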
[10] = system: Inhibin beta A chain (activin A); experiment: INHBA (activin A) binders on microarrays, primary screen, biochemical, small-molecule microarray, 635 nm fluorescence scan (AID 1107); settings: small-molecule microarray binding, higher = more signal;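 note: mouse activin A protein probed at 4.33 µg/mL on printed slides; score merges bound-protein fluorescence near 667 nm with spot signal-to-noise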
[11] = system: Human papillomavirus type 1a protein E7 (residues 44-93); experiment: HPV1a E7 fragment binders on microarrays, primary screen, biochemical, small-molecule microarray, residues 44-93, 635 nm fluorescence (AID 1108); settings: small-molecule microarray binding, fluorescence 635 nm; higher = more signal;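 note: E7 fragment applied at 1 µg/mL in TBST for 1 h at 4 C; score combines spot fluorescence with its signal to noise ratio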
[12] = modulators of HCV replicon luciferase signal, primary screen, HCV replication inhibitor project, Huh7 cells, luciferase reporter (AID 1109); settings: 48 h, higher = more signal;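 note: huh7 hepatoma cells harbouring a luciferase neomycin HCV replicon reporter; luciferase luminescence as measure of HCV replicon replication; test concentration not given here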
[13] = biological target: Left-right determination factor 2 (Homo sapiens) (UniProt O00292); experiment: LEFTY2 binders on small-molecule microarrays, primary screen, biochemical, small-molecule microarray, 635 nm fluorescence scan (AID 1110); settings: LEFTY2 binding, higher = more signal
[14] = biological target: Calmodulin-1 (Homo sapiens) (UniProt P0DP23); experiment: CALM1 binders on microarrays, EGTA buffer, profiling panel, biochemical, small-molecule microarray, Cy5-labelled CALM1 (AID 1111); settings: Cy5-CALM1 binding fluorescence, higher = more signal;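 note: labelled calmodulin applied in Tris saline Tween buffer holding calcium plus EGTA and DTT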
[15] = biological target: Calmodulin-1 (Homo sapiens) (UniProt P0DP23); experiment: calcium-bound CALM1 binders on microarrays, profiling panel, artefact control for SMM control-protein annotation, biochemical, small-molecule microarray, Cy5-labelled CALM1, plus calcium (AID 1112); settings: Cy5-CALM1 binding fluorescence, higher = more signal;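 note: score merges spot fluorescence with signal to noise from triplicate slides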
[16] = small-molecule microarray binders of probe aWnt5a, primary screen, biochemical, biotinylated probe, 635/667 nm fluorescence (AID 1113); settings: higher = more signal;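 note: score merges 667 nm fluorescence intensity with signal-to-noise per printed feature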
[17] = small-molecule microarray binders of probe aShh, primary screen, biochemical, biotinylated probe, 635/667 nm fluorescence (AID 1114); settings: higher = more signal;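 note: probe is biotin-labelled aShh protein from a stem cell growth factor screen; measures binding of labelled protein to compounds printed on the slide; score merges feature fluorescence at 667 nm with signal-to-noise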
[18] = small-molecule microarray binders of probe aNog, primary screen, biochemical, biotinylated probe, 635/667 nm fluorescence (AID 1115); settings: higher = more signal;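 note: probe is biotinylated aNog protein used at 0.15 µg/mL for 1 h at 4 C; z-score combines 667 nm fluorescence of each spot with its signal to noise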
[19] = biological target: Torsin-1A-interacting protein 1 (Homo sapiens) (UniProt Q5JTV8); experiment: LAP1 binders from COS7 cell lysate, primary screen, small-molecule microarray, 635/667 nm fluorescence (AID 1116); settings: COS7-hLAP1 lysate binding, 635 nm fluorescence, higher = more signal
[20] = biological target: Alpha-bungarotoxin (Bungarus multicinctus) (UniProt P60615); experiment: alpha-bungarotoxin binders on microarray, profiling panel, artefact control for SMM control protein annotation, biochemical, small-molecule microarray, Alexa647 label, 635/667 nm fluorescence (AID 1117); settings: alpha-BTX-A647 binding fluorescence, higher = more signal
Sequence of Alpha-bungarotoxin (Bungarus multicinctus) (P60615 whole entry, looked up): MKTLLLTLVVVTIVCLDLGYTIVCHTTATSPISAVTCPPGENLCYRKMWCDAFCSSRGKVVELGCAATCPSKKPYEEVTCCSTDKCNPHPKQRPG

Sequence of Epidermal growth factor receptor (Homo sapiens) (P00533 whole entry, looked up): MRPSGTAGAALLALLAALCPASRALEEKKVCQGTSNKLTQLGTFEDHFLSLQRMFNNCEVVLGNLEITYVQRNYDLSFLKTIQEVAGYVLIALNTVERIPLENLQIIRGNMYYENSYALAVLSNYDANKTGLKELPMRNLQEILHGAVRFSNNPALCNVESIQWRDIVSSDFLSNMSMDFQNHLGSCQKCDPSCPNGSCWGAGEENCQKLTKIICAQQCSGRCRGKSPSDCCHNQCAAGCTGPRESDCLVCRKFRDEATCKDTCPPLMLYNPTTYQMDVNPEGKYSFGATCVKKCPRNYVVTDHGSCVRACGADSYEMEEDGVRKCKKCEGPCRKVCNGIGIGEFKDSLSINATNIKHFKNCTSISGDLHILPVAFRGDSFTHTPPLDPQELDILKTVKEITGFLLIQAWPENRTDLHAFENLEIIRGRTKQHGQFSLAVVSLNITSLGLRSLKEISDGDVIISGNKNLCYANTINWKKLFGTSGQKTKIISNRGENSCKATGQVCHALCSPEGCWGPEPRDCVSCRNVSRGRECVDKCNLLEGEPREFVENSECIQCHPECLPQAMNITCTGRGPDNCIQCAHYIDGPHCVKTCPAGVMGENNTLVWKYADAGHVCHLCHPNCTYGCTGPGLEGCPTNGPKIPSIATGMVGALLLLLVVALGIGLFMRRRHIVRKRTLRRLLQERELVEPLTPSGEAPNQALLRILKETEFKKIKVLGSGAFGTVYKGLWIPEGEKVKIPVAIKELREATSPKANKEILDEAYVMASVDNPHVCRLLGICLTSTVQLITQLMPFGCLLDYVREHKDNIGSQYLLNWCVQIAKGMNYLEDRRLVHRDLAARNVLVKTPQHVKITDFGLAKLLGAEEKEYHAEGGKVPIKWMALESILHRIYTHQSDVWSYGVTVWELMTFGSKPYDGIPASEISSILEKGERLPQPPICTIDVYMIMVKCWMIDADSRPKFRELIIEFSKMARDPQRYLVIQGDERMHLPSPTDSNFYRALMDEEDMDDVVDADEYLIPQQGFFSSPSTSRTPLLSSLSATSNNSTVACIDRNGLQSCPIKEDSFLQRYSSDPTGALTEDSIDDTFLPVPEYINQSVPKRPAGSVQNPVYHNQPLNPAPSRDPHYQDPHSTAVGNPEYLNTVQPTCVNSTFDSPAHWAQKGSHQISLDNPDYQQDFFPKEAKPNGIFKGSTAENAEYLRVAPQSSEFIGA
Sequence of Torsin-1A-interacting protein 1 (Homo sapiens) (Q5JTV8 whole entry, looked up): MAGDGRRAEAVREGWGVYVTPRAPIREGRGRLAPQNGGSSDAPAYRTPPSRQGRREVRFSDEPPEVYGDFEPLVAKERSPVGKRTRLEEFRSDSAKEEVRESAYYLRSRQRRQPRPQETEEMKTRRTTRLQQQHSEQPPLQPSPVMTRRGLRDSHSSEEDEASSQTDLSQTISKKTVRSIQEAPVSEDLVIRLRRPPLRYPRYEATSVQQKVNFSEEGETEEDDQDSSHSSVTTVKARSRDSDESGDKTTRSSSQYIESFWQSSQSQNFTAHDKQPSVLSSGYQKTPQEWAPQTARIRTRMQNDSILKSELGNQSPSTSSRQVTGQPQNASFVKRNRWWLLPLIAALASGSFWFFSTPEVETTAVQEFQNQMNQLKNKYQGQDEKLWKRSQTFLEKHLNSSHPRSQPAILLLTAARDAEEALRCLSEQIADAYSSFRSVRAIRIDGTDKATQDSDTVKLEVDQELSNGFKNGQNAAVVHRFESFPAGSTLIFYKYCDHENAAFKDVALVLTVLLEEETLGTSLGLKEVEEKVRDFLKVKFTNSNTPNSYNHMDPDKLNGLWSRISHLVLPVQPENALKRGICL
Sequence of Dickkopf-related protein 1 (Homo sapiens) (O94907 whole entry, looked up): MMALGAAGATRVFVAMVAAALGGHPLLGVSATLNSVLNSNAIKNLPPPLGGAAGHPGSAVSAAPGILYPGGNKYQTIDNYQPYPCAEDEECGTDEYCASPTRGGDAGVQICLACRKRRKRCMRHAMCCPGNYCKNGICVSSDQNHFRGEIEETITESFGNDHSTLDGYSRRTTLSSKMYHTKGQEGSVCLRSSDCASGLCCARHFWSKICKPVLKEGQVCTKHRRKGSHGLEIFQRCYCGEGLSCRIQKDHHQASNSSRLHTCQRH
Sequence of Left-right determination factor 2 (Homo sapiens) (O00292 whole entry, looked up): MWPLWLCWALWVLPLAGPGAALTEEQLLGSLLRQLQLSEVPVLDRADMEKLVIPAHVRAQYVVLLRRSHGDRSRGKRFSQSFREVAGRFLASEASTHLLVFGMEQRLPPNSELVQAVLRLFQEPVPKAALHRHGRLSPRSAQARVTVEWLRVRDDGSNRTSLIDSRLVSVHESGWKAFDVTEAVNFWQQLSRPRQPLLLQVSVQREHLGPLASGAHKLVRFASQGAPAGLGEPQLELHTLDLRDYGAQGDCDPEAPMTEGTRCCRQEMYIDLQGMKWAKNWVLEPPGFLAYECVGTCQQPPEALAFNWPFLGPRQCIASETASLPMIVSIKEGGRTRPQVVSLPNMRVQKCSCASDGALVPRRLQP
Sequence of Fibroblast growth factor 10 (Homo sapiens) (O15520 whole entry, looked up): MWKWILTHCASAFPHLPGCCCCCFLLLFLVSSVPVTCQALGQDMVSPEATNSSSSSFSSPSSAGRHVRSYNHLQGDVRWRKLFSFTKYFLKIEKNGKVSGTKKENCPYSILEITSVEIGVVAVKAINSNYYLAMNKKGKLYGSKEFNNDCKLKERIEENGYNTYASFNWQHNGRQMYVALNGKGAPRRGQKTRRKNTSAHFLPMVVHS
Sequence of Follistatin-related protein 3 (Homo sapiens) (O95633 whole entry, looked up): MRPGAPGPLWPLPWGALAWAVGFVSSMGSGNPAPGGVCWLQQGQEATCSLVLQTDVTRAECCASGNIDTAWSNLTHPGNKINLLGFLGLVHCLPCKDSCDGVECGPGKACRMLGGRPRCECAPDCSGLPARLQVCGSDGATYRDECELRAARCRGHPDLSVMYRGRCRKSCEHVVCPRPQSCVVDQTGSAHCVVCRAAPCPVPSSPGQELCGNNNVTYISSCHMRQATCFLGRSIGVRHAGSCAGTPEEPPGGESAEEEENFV

| SMILES | composite z-score [1] | composite z-score [2] | composite z-score [3] | z-score [4] | composite z-score [5] | composite z-score [6] | composite z-score [7] | composite z-score [8] | composite z-score [9] | composite z-score [10] | composite z-score [11] | z-score [12] | composite z-score [13] | composite z-score [14] | composite z-score [15] | composite z-score [16] | composite z-score [17] | composite z-score [18] | composite z-score [19] | composite z-score [20] |
| --- | --- | --- | --- | --- | --- | --- | --- | --- | --- | --- | --- | --- | --- | --- | --- | --- | --- | --- | --- | --- |
| C=CCNC(=O)[C@H]1[C@@H]2C(=O)O[C@@H](c3ccccc3)[C@@H](c3ccccc3)N2[C@@H](c2ccc(OCCO)cc2)[C@]12C(=O)N(C(=O)OCCOC)c1ccc(C#CCNC(N)=O)cc12 | 1.27 | 0.02 | 0.687 | 0.0908 (inactive) | 1.3 | 0.998 | 0.686 | 0.989 | 0.998 | 0.823 | 1.06 | -0.197 | 0.716 | 1.17 | 0.152 | 0.291 | 0.194 | 0.49 | 1.33 | 2.1 |
| CCCCC(=C=CC[C@H](O)c1cccc(OCCO)c1)C[C@H](O)c1cc(Cl)cc(Cl)c1O | 1.28 | -0.152 | -0.214 | -0.109 (inactive) | 1.27 | 0.25 | -0.443 | 0.544 | 0.0244 | 0.295 | 1.39 | -1.59 | -0.0526 | 0.154 | -0.484 | -0.096 | -0.0626 | 0.422 | 0.839 | 0.645 |
| CN1C(=O)C2CC=C(C3=CCO[C@@H]3[C@H]3CCCN3S(=O)(=O)c3ccccc3[N+](=O)[O-])CC2C1=O (stereo not given in full) | 1.11 | -0.22 | -0.193 | 0.129 (inactive) | 0.447 | -0.12 | -0.141 | -0.59 | -0.261 | 0.666 | -0.351 | -0.0844 | -0.377 | -0.194 | -0.0107 | -0.242 | -0.2 | -0.0116 | 0.0183 | 0.0302 |
| COC(=O)[C@@]1(Cc2ccc(F)cc2)[C@H]2c3cc(C(=O)N(C)C)n(CCF)c3C[C@H]2CN1C(=O)c1ccccc1 | -0.0822 | 0.9 | 0.987 | -1.66 (inactive) | 0.295 | 0.139 | -0.0604 | -0.0956 | -0.256 | 0.856 | -0.999 | -1.38 | -0.0571 | 0.838 | 0.55 | 0.0657 | 0.337 | 0.787 | 0.163 | 0.3 |
| O=C1c2ccccc2[C@](Cc2ccccc2I)(C(=O)NCCN2CCOCC2)[C@H](c2ccc(CO)cc2)N1Cc1ccccc1C(F)(F)F | 0.655 | -0.0516 | 0.358 | -0.0322 (inactive) | 0.275 | 0.484 | -0.288 | 0.276 | -0.419 | 0.734 | 1.4 | -2.44 | -0.325 | 0.799 | 0.492 | -0.0721 | -0.221 | -0.43 | 0.598 | 0.787 |
| [N-]=[N+]=NCc1ccccc1C[C@@]1(C(=O)NCCN2CCOCC2)N=C(c2ccc(OCCCO)cc2)O[C@@H]1c1ccccc1 | 0.365 | 0.809 | 0.996 | 0.995 (inactive) | 0.486 | -0.0659 | -0.883 | -0.192 | -0.342 | 0.293 | 1.39 | -2.6 | -0.58 | 1.26 | 0.683 | 0.0391 | 0.358 | 0.35 | 1.06 | 1.19 |

— PubChem BioAssay
